# Data as given in PMC5540273 (PLoS ONE, 2017).
# Columns and labels:
# Conditions in all cases: concentration: 1 μM,replicates: in singlicate; n = 1
# [1] = system: T1, SNARK
# T1 construct: gene NUAK2
# [2] = system: SNRK
# [3] = system: SRC
# [4] = system: SRMS
# [5] = system: SRPK1
# [6] = system: SRPK2
# [7] = system: SRPK3
# [8] = system: STK16
# [9] = system: STK33
# [10] = system: STK35
# [11] = system: STK36
# [12] = system: STK39
# [13] = system: SYK
# [14] = system: SgK110
# [15] = system: T2, TAK1
# T2 construct: gene MAP3K7
# [16] = system: TAOK1
# [17] = system: TAOK2
# [18] = system: TAOK3
# [19] = system: TBK1
# [20] = system: TEC
# 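Note: KINOMEscan kinase panel screen.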
SMILES,%Inh [1],%Inh [2],%Inh [3],%Inh [4],%Inh [5],%Inh [6],%Inh [7],%Inh [8],%Inh [9],%Inh [10],%Inh [11],%Inh [12],%Inh [13],%Inh [14],%Inh [15],%Inh [16],%Inh [17],%Inh [18],%Inh [19],%Inh [20]
CCOC(=O)N1CCC(n2cnc(-c3ccc(F)cc3)c2-c2ccnc(N)n2)CC1 [SB-219952],0%,10%,0%,0%,9%,0%,28%,6%,0%,38%,47%,46%,13%,0%,42%,0%,3%,0%,16%,0%
OCCn1cc(-c2cnc3nnn(Cc4ccc5ncccc5c4)c3n2)cn1,0%,0%,0%,0%,0%,4%,0%,0%,0%,0%,0%,0%,0%,0%,12%,0%,0%,0%,0%,0%
COC(=O)c1cccc(NC(=O)NC2CCN(c3ccnc(NCc4ccc(F)cc4)n3)CC2)c1 [GSK1379860],0%,0%,0%,0%,61%,0%,0%,0%,0%,0%,0%,0%,25%,0%,0%,0%,0%,0%,0%,15%
c1ccc(Oc2ccc(Nc3ccnc4ccc(-c5ccccn5)cc34)cc2)cc1 [GW407034],0%,0%,17%,94.9%,0%,0%,17%,0%,0%,31%,0%,15%,1%,27%,0%,0%,24%,0%,18%,78%
CCCC(=O)Nc1n[nH]c2ncccc12 [SB-601436],0%,0%,0%,4%,16%,0%,10%,3%,0%,0%,4%,0%,8%,0%,0%,2%,3%,0%,0%,0%
CCn1c(-c2nonc2N)nc2cncc(CNC3CCNCC3)c21.Cl [SB-747651],13%,0%,0%,0%,23%,0%,0%,15%,0%,0%,0%,24%,21%,2%,0%,0%,1%,0%,7%,2%
C[C@@H]1CCN(C(=O)N2CCCC2)C[C@@H]1N(C)c1ncnc2[nH]ccc12,61%,18%,0%,0%,8%,3%,14%,0%,0%,0%,7%,0%,21%,73%,43%,0%,0%,0%,64%,0%
C[C@@H]1CNc2c(sc3ccc4nc(-c5ccncc5)ccc4c23)C(=O)N1,53%,11%,1%,0%,23%,0%,31%,13%,60%,0%,6%,0%,11%,0%,62%,75%,0%,0%,9%,0%
CS(=O)(=O)Nc1ccc(-c2ccnc3[nH]ccc23)cc1 [GSK993273],40%,0%,0%,0%,77%,0%,75%,81%,5%,15%,0%,24%,52%,0%,33%,27%,0%,0%,10%,16%
COc1ccc(Nc2nccc(N3CCC(NC(=O)c4cccc(C#N)c4)C3)n2)cc1 (centres unmarked) [GSK1379730],0%,0%,19%,0%,36%,0%,0%,2%,10%,0%,0%,0%,19%,0%,0%,0%,0%,0%,0%,0%
Cc1ccn2nc(-c3ccc(F)cc3)c(-c3ccncc3)c2c1.Cl [GW457859],7%,52%,0%,0%,13%,68%,0%,1%,0%,0%,24%,4%,18%,0%,64%,0%,0%,0%,14%,0%
Cn1cc(-c2cccc3c(N)c(C(N)=O)nnc23)cn1,9%,11%,0%,24%,45%,11%,39%,11%,27%,8%,6%,29%,11%,0%,21%,25%,29%,12%,31%,0%
Cc1nnc(-c2ccc3occ(-c4ccc(S(C)=O)cc4)c3n2)o1 (centres unmarked),0%,0%,0%,0%,0%,0%,0%,11%,0%,45%,0%,0%,0%,3%,0%,0%,0%,0%,30%,0%
Nc1nccc(-c2ccc3c(N)n[nH]c3c2)n1 [GSK1034945],35%,0%,0%,0%,67%,0%,55%,29%,0%,0%,0%,1%,0%,0%,8%,62%,0%,0%,20%,13%
O=C(Nc1cccc(Oc2ccc3nccn3n2)c1)Nc1cccc(C(F)(F)F)c1,0%,0%,0%,0%,0%,0%,14%,9%,21%,0%,0%,0%,0%,16%,0%,0%,0%,0%,8%,0%
Cn1ccc2ncnc(Oc3ccc(NC(=O)Nc4cncc(C(F)(F)F)c4)c(Cl)c3)c21,0%,0%,5%,0%,73%,0%,0%,4%,8%,0%,0%,0%,0%,9%,11%,0%,0%,0%,0%,0%
CNC(=O)c1ccccc1Nc1nc(Nc2cccc(CS(C)(=O)=O)c2)ncc1C.O=CO [GSK1520489],99%,0%,100%,95.1%,95.4%,24%,75%,99.3%,93.2%,34%,65%,15%,70%,100%,96%,72%,15%,52%,44%,99.9%

SMILES,%Inh [1],%Inh [2],%Inh [3],%Inh [4],%Inh [5],%Inh [6],%Inh [7],%Inh [8],%Inh [9],%Inh [10],%Inh [11],%Inh [12],%Inh [13],%Inh [14],%Inh [15],%Inh [16],%Inh [17],%Inh [18],%Inh [19],%Inh [20]
CC(C(=O)NC1CCN(c2ccnc(Nc3ccc(F)cc3)n2)C1)c1ccc(Cl)cc1 (centres unmarked) [GSK1379713],0%,0%,0%,0%,20%,0%,18%,0%,5%,0%,0%,0%,30%,13%,0%,0%,0%,0%,0%,0%
C[C@@H]1CNc2c(sc3ccc4nc(-c5ccc(O)cc5)ccc4c23)C(=O)N1,85%,2%,0%,0%,0%,0%,24%,30%,78%,9%,5%,6%,0%,0%,44%,86%,0%,0%,8%,5%
O=c1[nH]cc(-c2ccc(O)cc2)c2sc(-c3ccncc3)cc12 [GSK1033723],8%,0%,0%,0%,21%,5%,0%,22%,0%,0%,26%,6%,26%,0%,11%,14%,0%,0%,19%,0%
CN(c1ccccc1CNc1nc(Nc2ccc3c(c2)CC(=O)N3)ncc1C(F)(F)F)S(C)(=O)=O,93.4%,0%,70%,0%,46%,0%,39%,99.9%,68%,0%,8%,0%,86%,0%,76%,92.7%,6%,86%,48%,0%
COc1cccc(OC)c1C(=O)Nc1cccc(-c2nn3ccccc3c2-c2ccnc(Nc3cccc(F)c3)n2)c1 [GSK361065],91.2%,0%,21%,0%,28%,0%,4%,29%,26%,0%,92%,11%,3%,16%,16%,62%,15%,60%,61%,26%
Cl.Nc1n[nH]c2cc(-c3ccccn3)ccc12 [GSK2189892],18%,0%,0%,0%,0%,0%,0%,22%,0%,0%,0%,0%,7%,0%,2%,0%,0%,0%,6%,0%
C[C@@H](Oc1cc(-n2cnc3ccc(-c4ccncc4)cc32)sc1C(N)=O)c1ccccc1Cl [GSK483724],51%,0%,5%,0%,73%,0%,25%,80%,19%,0%,0%,7%,12%,0%,39%,0%,0%,0%,17%,11%
Cl.c1ccc(Oc2ccc(Nc3ccnc4cc(-c5ccc(CN6CCNCC6)o5)ccc34)cc2)nc1 [GW567142],14%,0%,34%,89%,0%,7%,0%,0%,24%,57%,0%,1%,0%,0%,3%,0%,0%,0%,25%,26%
Cn1ccc2ncnc(Oc3ccc(NC(=O)Nc4ccnc(C(F)(F)F)c4)c(Cl)c3)c21,0%,0%,13%,0%,49%,0%,0%,0%,0%,15%,0%,0%,0%,47%,2%,0%,0%,0%,0%,0%
O=C(NOCC1CC1)c1cc(Br)c(F)c(F)c1Nc1ccc(I)cc1Cl,0%,0%,2%,0%,0%,0%,0%,20%,0%,0%,0%,0%,13%,0%,0%,0%,27%,0%,5%,0%
Cn1ccc2ncnc(Oc3ccc(NC(=O)Nc4cc(C(C)(C)C)on4)c(Cl)c3)c21,0%,13%,44%,0%,80%,0%,0%,2%,64%,30%,0%,23%,0%,27%,81%,0%,0%,0%,28%,9%
COc1cc(Nc2nccc(N3CCC(NC(=O)c4cccc(C#N)c4)C3)n2)cc(OC)c1OC (centres unmarked) [GSK1379751],3%,0%,22%,0%,49%,24%,0%,64%,0%,0%,0%,0%,0%,0%,0%,0%,0%,0%,10%,0%
Cc1ccc(C(=O)Nc2ccc(Oc3ccc4nc(NC(=O)C5CC5)cn4c3)c(F)c2)c(=O)n1-c1ccccc1,0%,0%,11%,0%,0%,23%,25%,17%,24%,0%,3%,25%,59%,0%,0%,0%,0%,0%,44%,55%
Cl.Cl.NC[C@H](CC1CCCCC1)NC(=O)c1ccc(-c2ccnc3[nH]ccc23)s1 [GSK1581428],98.3%,0%,17%,0%,85%,12%,91.6%,54%,98.4%,63%,0%,7%,20%,95.3%,64%,87%,0%,14%,29%,0%
O=C1NCCc2[nH]c(-c3ccncc3)cc21,87%,12%,6%,0%,0%,0%,4%,33%,,68%,6%,23%,11%,0%,23%,96.9%,16%,41%,20%,0%
CC(=O)c1c(-c2ccncc2)[nH]c(-c2ccncc2)c1C [GW493036],0%,0%,0%,0%,24%,16%,0%,28%,0%,0%,10%,20%,24%,0%,19%,63%,0%,0%,0%,0%
